Assay outcomes as filed in PubChem.
HT1080-NT tox: kills 2HG-producing HT-1080-NT fibrosarcoma cells; HT-1080-NT fibrosarcoma viability, CellTiter-Glo ATP luminescence, 48 h; Potency, µM (series often up to 46.1 µM), for the others: at the highest dose activity, negative = less viability, actives largely listed as cytotoxic; hit rate 1.6% among 360,000; AID 686970;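 also: NT is the 2HG producing partner of a matched IDH1 knockdown line; potency is read from the fitted curve at half-maximal effect; 0% = DMSO-treated cells and -100% = media-only wells without cells; nearly all actives have a fitted effect of over 55% in size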
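750 cells/well, RPMI + 5% FBS; 2 h settle, compound pin-transfer, 48 h at 37 degrees C. CellTiter-Glo 10 min RT, luminescence. Normalized to DMSO and media-only wells.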
HT1080 IDH1KD tx: HT-1080 IDH1 knockdown cell toxicity (counter line) | Potency, µM (titrated, usually from 46.1 µM), for the others: at the highest dose activity, negative = toxicity, most hits filed as cytotoxic | AID 686971 | HT-1080 IDH1 knockdown viability, ATP luminescence, 48 h | hit rate 2% among 360,000;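 also: potency is read from the fitted curve at half-maximal effect; 0% = DMSO wells and -100% = cell-free medium wells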
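IDH1KD HT-1080 cells, 750/well, RPMI + 5% FBS; compound pinned after 2 h settling; 48 h, 37 °C; CellTiter-Glo luminescence; % activity normalised to DMSO and no-cell wells; curves fitted, classed by r2 and efficacy.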
TDP1 cell CPT: DT40-hTDP1 cell growth loss with CPT; chicken DT40 Tdp1-/-;hTDP1 cells + 20 nM CPT, ATP luminescence, 48 h; Potency, µM (titrated, usually from 46.2 µM), for inactives: top-dose activity change, negative = growth inhibition, hits mostly inhibitors; hit rate 12% among 420,000; also: potency is read from the fitted curve at half-maximal effect; nearly all actives have a fitted effect of over 55% in size
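Cell growth measured by CellTiter-Glo luminescence after a minimum 48 h, 37 C compound exposure with 20 nM CPT in Tdp1-knockout DT40 cells stably expressing hTDP1, seeded 400/well; qHTS titration format.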
IL1B secr inh: inhibitors of inflammasome signaling (IL-1 beta secretion); hit rate 4.7% among 360,000; AID 743279; activity change, % at 57.5 µM; THP-1 LPS/ATP IL-1B secretion, AlphaLISA, 16 h; hits give low values; in the data active = activity change below about -50%; inconclusive = mostly about -30% to -49%
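THP-1 cells pretreated 1 hr with compounds (up to 57.5 uM final), then stimulated with LPS (250 ng/mL final) plus ATP (1.25 mM final); secreted IL-1B measured by AlphaLISA after 16 hr, decreased signal indicating inhibition.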
TDP1 cell noCPT: qHTS for Inhibitors of human tyrosyl-DNA phosphodiesterase 1 (TDP1): qHTS in cells in absence of CPT; hit rate 15% among 420,000; DT40 Tdp1-/- hTDP1 cells, no CPT, ATP luminescence, 48 h; Potency, µM (titrated, usually from 46.2 µM), for inactives: at the top dose activity change, negative = growth inhibition, most hits filed as inhibitors; AID 686978, 2013; also: potency is read from the fitted curve at half-maximal effect; nearly all actives have a fitted effect of over 55% in size
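Seeded 400 DT40-hTDP1 cells/well (vehicle DMSO, no 20 nM CPT); pinned compounds; ≥48 hr at 37 °C; CellTiter-Glo luminescence as viability measure.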
ALOX12 inh: ALOX12 (human) lipoxygenase inhibition. purified 12hLO, xylenol orange hydroperoxide absorbance. hit rate 1.1% among 580,000. P18054. Potency, µM (titrated, usually from 108 µM), without a hit: top-dose activity change, negative = inhibition, most hits filed as inhibitors; also: potency is read from the fitted curve at half-maximal effect
Target sequence (P18054 whole entry, looked up): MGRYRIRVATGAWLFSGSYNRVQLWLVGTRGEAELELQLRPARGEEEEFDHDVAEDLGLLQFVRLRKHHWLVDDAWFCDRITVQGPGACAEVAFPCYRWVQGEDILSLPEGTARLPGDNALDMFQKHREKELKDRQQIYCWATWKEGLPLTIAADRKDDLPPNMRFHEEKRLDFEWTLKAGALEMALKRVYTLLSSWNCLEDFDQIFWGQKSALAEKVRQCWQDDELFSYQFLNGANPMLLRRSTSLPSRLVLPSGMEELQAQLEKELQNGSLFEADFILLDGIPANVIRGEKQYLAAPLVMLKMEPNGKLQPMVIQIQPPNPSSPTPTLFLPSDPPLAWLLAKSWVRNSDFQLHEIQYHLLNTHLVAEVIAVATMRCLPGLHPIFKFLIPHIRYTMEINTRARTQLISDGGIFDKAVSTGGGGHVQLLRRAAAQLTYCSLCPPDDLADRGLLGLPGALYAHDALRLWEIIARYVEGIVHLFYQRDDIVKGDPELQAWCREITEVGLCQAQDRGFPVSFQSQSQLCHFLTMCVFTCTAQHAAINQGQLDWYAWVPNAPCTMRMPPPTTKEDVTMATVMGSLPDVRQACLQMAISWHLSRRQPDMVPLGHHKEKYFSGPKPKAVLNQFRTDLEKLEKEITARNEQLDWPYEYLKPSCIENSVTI
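Purified human 12hLO (150 nM final) in 25 mM Hepes, 0.01% Triton X-100, pH 7.0 was preincubated 15 min at room temperature with compound. Then 40 uM arachidonic acid was added, 30 min. Hydroperoxide was read by Fe-XO absorbance ratio 573/405 nm.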
An asterisk follows results filed as active; i = inactive; ? = inconclusive; . = no result given; [ ] = another dose, or the depositor's remark. The sample as a whole holds a higher share of hits than the screen did. Unless noted, calls follow the shape of the dose curve; as a rule, active = well fitted curve in the direction sought with a large enough effect; inconclusive = small, poorly fitted or top-dose-only effect, or another doubt; inactive = no such curve, though single readings can be large; an effect the other way counts as inactive or inconclusive. Unless noted, % is scaled to controls: 0 for no effect and ±100 for the full control effect.

SMILES	HT1080-NT tox	HT1080 IDH1KD tx	TDP1 cell CPT	IL1B secr inh	TDP1 cell noCPT	ALOX12 inh
O=C(O)c1cccc2c1C(=O)c1ccc(-c3ccc(F)cc3F)cc1S2(=O)=O	11%	5%	3%	17	-3%	-10%
C=CCN=C1CCCc2c1[nH]c1ccc(C)cc21	14%	5%	9%	-1	8%	?
COc1cccc(C(=O)CSc2nnc(COc3cccc4cccnc34)o2)c1	?	?	3.7µM*	-7	4.1µM*	0%
COc1ccc(-c2coc3c(C(=O)NCc4ccccc4)cccc23)c(C)c1	?	?	?	-18	?	?
O=C(N/N=C/c1ccc(Br)cc1)c1cccs1	.	.	.	.	.	0%
COc1ccc(C2=CC3=C(Br)C(=O)C(C)(O)C(=O)C3=CO2)cc1 (configuration not stated)	3%	4%	-30%	7	-29%	.
Cc1ccc(CN(C(=O)c2ccccc2)c2ccccn2)o1	.	.	?	.	?	-7%
O=c1[nH]c(SCc2nc3ccccc3c(=O)n2-c2ccccc2C(F)(F)F)nc2ccccc12	-7%	-14%	16µM*	-81*	?	-16%
COCCn1nnnc1CN(Cc1ccco1)Cc1cc2cc3c(cc2[nH]c1=O)OCO3	-2%	-24%	?	-11	-19%	0%
Cc1ccc(C(=O)CSc2nnc(COc3cccc(C)c3)o2)cc1	-5%	-2%	4%	13	-17%	1%
CCCCCSc1nnc2c(n1)OC(c1cccn1C)N(C(C)=O)c1ccccc1-2 (configuration not stated)	5%	0%	-16%	-74*	-15%	-11%
CN(C)S(=O)(=O)c1ccc(Cl)c(NC(=O)CN2CCc3ccccc3C2)c1	-15%	-6%	18µM*	-16	21µM*	11%
COc1ccc(C2(CNC(=O)c3cc([N+](=O)[O-])cc([N+](=O)[O-])c3)CCCC2)cc1OC	-14%	-3%	21µM*	23	16µM*	-8%
COc1ccccc1N1CCN(CCCNC(=O)c2cnn(-c3ccccc3)c2C2CCN(C(=O)OC(C)(C)C)CC2)CC1	.	.	16µM*	.	16µM*	0%
O=C(NN=C1CCCC1)c1ccc(Cl)cc1	-5%	0%	14%	-6	-18%	9%
CC1CCCN(C(=O)c2nn(C)c3c2CS(=O)(=O)c2ccccc2-3)C1 (configuration not stated)	1%	10%	-8%	2	24%	-19%
Cc1cc(C(=O)Nc2cccc3ccccc23)c(C)o1	6%	0%	23µM*	-11	-22%	22%
Cc1nc(N2CCC(C(=O)NC3CCCCCCC3)CC2)cc(C(F)(F)F)n1	.	.	.	.	.	5%
O=C(O)c1cccc(N/N=C/c2cc(Br)cc(Br)c2O)c1	-11%	-8%	-1%	-3	-3%	45µM*
CCOC(=O)c1c(Nc2ccc(OC)cc2)n[nH]c1C	.	.	.	.	.	3%
CNC(=O)[C@H]1C[C@H](Oc2cccnc2)CN1C(=O)NCC(C)C	.	.	.	.	.	40%
Cc1noc(C)c1-c1ccc2ncnc(Nc3ccccc3)c2c1	.	.	-28%	.	?	?
COc1cccc(C(=O)Nc2cccc(OCC(=O)c3ccccc3)c2)c1	0%	-20%	23µM*	-1	?	-10%
Fc1ccc(CN2CCn3c(nnc3-c3ccc(Cl)cc3)C2)cc1	.	.	.	.	.	7%[6.33 µM]
Cc1c2cnn(CC(=O)N3CCN(c4ccccc4)CC3)c(=O)c2c(C)n1Cc1ccc(F)cc1	.	.	21µM*	.	13µM*	4%
SMILES	HT1080-NT tox	HT1080 IDH1KD tx	TDP1 cell CPT	IL1B secr inh	TDP1 cell noCPT	ALOX12 inh
CCOC(=O)c1ccc(NC(=O)c2cccc(S(=O)(=O)N3CCOCC3)c2)cc1	-29%	-29%	?	-25	12µM*	2%
CCOC(=O)c1cnc2c(ccc3ccccc32)c1Nc1ccc(OCC)cc1	.	.	?	.	-27%	-3%
COc1ccc(C2(CNC(=O)c3ccccc3)CCCC2)cc1OC	-7%	-2%	-47%	-2	?	3%
CCN(CC)c1ccc2c(c1)oc(=O)c1c(Cl)cc(=O)oc12	?	2.6µM*	2.6µM*	-126*	5.2µM*	.
COc1ccc(NS(=O)(=O)c2ccc(N3CCCC3)c(N)c2)cc1	-21%	?	5.2µM*	-16	4.6µM*	-5%
CC1CCN(C(=S)c2cn(Cc3ccc(F)cc3)c3ccccc23)CC1	1%	-18%	?	-13	23µM*	?
COc1cccc(/C=N/NC(=O)N/N=C/c2cccc(OC)c2O)c1O	-21%	-19%	?	-97*	3.7µM*	0%
COc1cccc(CC(=O)Nc2ccc3c(c2)CN(Cc2cccc(OC)c2OC)C(=O)CO3)c1	.	.	.	.	.	34%
CCc1nc2ccc(C(=O)NCc3ccc4c(c3)OCO4)cn2c1N(C)CCC(C)C	?	?	?	0	15µM*	-12%
COc1ccc(CCNC(=O)CCc2c(C)nc3cc(-c4ccccc4)nn3c2C)cc1OC	.	.	16µM*	.	26µM*	-19%
CCOc1ccc(S(=O)(=O)N(CC(=O)NC2CCCCC2C)Cc2ccco2)cc1 (configuration not stated)	1%	-5%	15µM*	?	26µM*	-12%
CCN(CC)CCNCc1cc(Br)ccc1OCC(=O)NCc1ccccc1	-16%	-10%	-2%	-12	1%	28µM*
COC(=O)C1=C(C)N(Cc2ccccc2)C(=S)N[C@H]1c1cccc(C(F)(F)F)c1	-22%	?	?	?	?	?
CC(=Nc1ccc(O)cc1)c1sc2ccccc2c1O	-10%	-21%	15µM*	-5	13µM*	0%
CCNC(=O)C1(C)CCCN(C(=O)c2nc(C)oc2C)C1 (configuration not stated)	-29%	7%	-10%	-5	-6%	2%
COc1ccc(NC(=O)c2cc(-c3ccccc3OC)on2)cc1	4.5µM*	6.3µM*	2.8µM*	23	2.8µM*	10%
CCCCC(=O)Nc1cccc(-c2csc(-c3ccccc3)n2)c1	-22%	?	?	-79*	?	-12%
COc1cc(C(=O)Nc2cccc(NC(=O)C(C)n3cccn3)c2)cc(Cl)c1OC (configuration not stated)	.	.	.	.	.	5%
